# Assay results as given in PubChem BioAssay (EPA / NIEHS).
# Results filed as inconclusive are left out. Calls of active or inactive are those of the source. The calls were made as follows, unless noted: active = hit-call score of the fitted dose curve at least 0.9, where 1 is the maximum; inconclusive = response in the unintended direction; inactive = score below 0.9.
# How the values were obtained:
# [1] = ATG_TAL_CIS: Attagene CIS-FACTORIAL HepG2 Assay for human TAL Basal Promoter (AID 2282966; active = hit-call score of the fitted dose curve at least 0.9, where 1 is the maximum; inactive = score below 0.9;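 also: background control endpoint measuring basal TAL promoter reporter mRNA not a specific factor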); settings: HepG2 Attagene cis-factorial TAL promoter reporter; actives raise or lower the signal
# Summary of the method: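 HepG2 cells transiently transfected with multiplexed cis-promoter reporter units, dosed 24 h. Reporter mRNA quantified by RT-PCR, 6-FAM labelling, HpaI digestion and capillary electrophoresis; TAL basal promoter serves as background control, fitted bidirectionally versus DMSO.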
# [2] = ATG_TGFb_CIS: Attagene CIS-FACTORIAL HepG2 Assay for human Transforming Growth Factor (TGF) (AID 2282967; active = hit-call score of the fitted dose curve at least 0.9, where 1 is the maximum; inactive = score below 0.9); settings: HepG2 Attagene CIS TGFb reporter, mRNA transcription; actives raise or lower the signal
# Summary of the method: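 Liver HepG2 line, cis-factorial reporter panel, 24 h dosing. Quantitation: RT-PCR products labeled with 6-FAM, cut with HpaI, resolved by capillary electrophoresis; DMSO-referenced bidirectional analysis.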
# [3] = ATG_VDRE_CIS: Attagene CIS-FACTORIAL HepG2 Assay for human Vitamin D Receptor Element (VDRE) (AID 2282968; active = hit-call score of the fitted dose curve at least 0.9, where 1 is the maximum; inactive = score below 0.9); settings: HepG2 VDRE cis-reporter transcription, actives raise or lower the signal
# Summary of the method: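 Reporter mRNA induction, quantified by capillary electrophoresis of fluorescently labelled RT-PCR products, was read 24 h after dosing HepG2 cells carrying transiently transfected cis-regulated reporter units; gain or loss relative to DMSO.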
# [4] = molecular target: X-box-binding protein 1 (Homo sapiens) (UniProt P17861); experiment: ATG_Xbp1_CIS: Attagene CIS-FACTORIAL HepG2 Assay for human X-box Binding Protein 1 (XBP1) (AID 2282972; active = hit-call score of the fitted dose curve at least 0.9, where 1 is the maximum; inactive = score below 0.9); settings: HepG2 XBP1 cis-element reporter, Attagene multiplex; actives raise or lower the signal
# Chain of X-box-binding protein 1 (Homo sapiens) (P17861 whole entry, looked up): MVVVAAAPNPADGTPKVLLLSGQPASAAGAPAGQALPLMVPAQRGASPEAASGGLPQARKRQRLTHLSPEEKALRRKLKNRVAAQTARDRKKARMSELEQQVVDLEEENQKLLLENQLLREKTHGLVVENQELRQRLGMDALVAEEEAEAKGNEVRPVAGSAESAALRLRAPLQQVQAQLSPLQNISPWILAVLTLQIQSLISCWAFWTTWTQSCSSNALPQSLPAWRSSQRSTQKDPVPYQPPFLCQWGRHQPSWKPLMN
# Summary of the method: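 HepG2 cells transiently transfected with cis-regulated multiple reporter transcription units; endogenous transcription factor activity measured 24 hours after chemical dosing. Reporter mRNA quantified by RT-PCR, 6-FAM primer extension, HpaI digestion and capillary electrophoresis; bidirectional fitting versus DMSO.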
# [5] = ATG_GAL4_TRANS: Attagene TRANS-FACTORIAL HepG2 Assay for GAL4 (Internal Marker) (AID 2282976); settings: HepG2 Attagene TRANS GAL4 internal marker reporter
# Summary of the method: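 Background-control readout: GAL4-UAS reporter transcript in transiently transfected HepG2 cells after 24 h compound exposure. Measured by RT-PCR, 6-FAM primer extension, HpaI digest and capillary electrophoresis; gain-of-signal fit versus DMSO.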
# [6] = molecular target: Glucocorticoid receptor (Homo sapiens) (UniProt P04150); experiment: ATG_GR_TRANS: Attagene TRANS-FACTORIAL HepG2 Assay for human Glucocorticoid Receptor (GR) (AID 2282978); settings: HepG2 Attagene TRANS GR reporter, mRNA transcription;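 also: activators score as hits since higher reporter transcript over DMSO is fitted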
# Chain of Glucocorticoid receptor (Homo sapiens) (P04150 whole entry, looked up, the tested form may be a part): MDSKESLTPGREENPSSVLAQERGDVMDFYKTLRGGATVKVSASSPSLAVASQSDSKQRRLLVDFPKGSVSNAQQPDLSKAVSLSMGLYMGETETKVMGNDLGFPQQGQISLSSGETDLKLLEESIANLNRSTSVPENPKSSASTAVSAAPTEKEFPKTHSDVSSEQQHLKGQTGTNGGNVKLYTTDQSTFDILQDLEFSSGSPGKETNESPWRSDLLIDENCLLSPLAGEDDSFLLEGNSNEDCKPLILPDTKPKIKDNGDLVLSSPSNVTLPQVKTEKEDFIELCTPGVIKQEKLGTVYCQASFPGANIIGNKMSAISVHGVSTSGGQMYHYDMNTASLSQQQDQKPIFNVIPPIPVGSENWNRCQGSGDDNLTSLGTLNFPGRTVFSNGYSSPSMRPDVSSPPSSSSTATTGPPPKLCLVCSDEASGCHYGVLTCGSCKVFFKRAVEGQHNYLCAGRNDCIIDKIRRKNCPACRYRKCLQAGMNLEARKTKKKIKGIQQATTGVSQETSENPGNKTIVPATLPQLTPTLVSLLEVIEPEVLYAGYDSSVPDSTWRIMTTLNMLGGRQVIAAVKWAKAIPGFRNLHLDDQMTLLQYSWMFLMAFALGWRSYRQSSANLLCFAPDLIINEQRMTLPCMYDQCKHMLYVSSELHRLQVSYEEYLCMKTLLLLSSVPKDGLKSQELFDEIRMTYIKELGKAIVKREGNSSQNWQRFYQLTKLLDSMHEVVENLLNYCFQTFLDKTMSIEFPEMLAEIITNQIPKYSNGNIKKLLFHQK
# Summary of the method: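 Exogenous NR-GAL4 fusion activity was assessed through induced GAL4-UAS reporter transcripts in transfected human HepG2 cells, quantified after 24 h by RT-PCR and fluorescent capillary electrophoresis with DMSO as baseline.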
# [7] = molecular target: Bile acid receptor (Homo sapiens) (UniProt Q96RI1); experiment: ATG_FXR_TRANS: Attagene TRANS-FACTORIAL HepG2 Assay for Farnesoid X Receptor (FXR) (AID 2282979); settings: HepG2 Attagene TRANS FXR-GAL4 reporter transcription;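 also: hits raise reporter mRNA above DMSO so AC50 marks FXR activation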
# Summary of the method: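 HepG2 cells were transiently transfected with GAL4-UAS reporters driven by chimeric NR-Gal4 proteins and dosed for 24 h. Reporter mRNA was quantified by RT-PCR, fluorescent labelling, HpaI digestion and capillary electrophoresis, with gain of signal scored versus DMSO.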
# [8] = molecular target: Oxysterols receptor LXR-beta (Homo sapiens) (UniProt P55055); experiment: ATG_LXRb_TRANS: Attagene TRANS-FACTORIAL HepG2 Assay for human Liver X Receptor beta (LXRb) (AID 2282981); settings: HepG2 Attagene TRANS GAL4-LXRb reporter, mRNA
# Chain of Oxysterols receptor LXR-beta (Homo sapiens) (P55055 whole entry, looked up, the tested form may be a part): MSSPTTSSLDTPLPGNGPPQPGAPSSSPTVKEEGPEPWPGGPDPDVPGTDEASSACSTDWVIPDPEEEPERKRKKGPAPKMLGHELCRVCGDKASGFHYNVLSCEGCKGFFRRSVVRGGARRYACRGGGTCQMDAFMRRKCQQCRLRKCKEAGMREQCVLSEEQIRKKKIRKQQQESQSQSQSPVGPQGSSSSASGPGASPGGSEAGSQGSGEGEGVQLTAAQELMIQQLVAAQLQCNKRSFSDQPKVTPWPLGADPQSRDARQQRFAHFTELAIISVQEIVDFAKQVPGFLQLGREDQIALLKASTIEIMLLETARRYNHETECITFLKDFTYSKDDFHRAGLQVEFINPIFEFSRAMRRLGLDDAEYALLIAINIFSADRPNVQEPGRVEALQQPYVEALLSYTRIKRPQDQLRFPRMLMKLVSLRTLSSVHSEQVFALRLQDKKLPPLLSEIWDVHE
# Summary of the method: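 Transient transfection HepG2 (multiplexed RTUs, GAL4-UAS); NR-Gal4 chimera; 24 h exposure; RNA → RT-PCR → 6-FAM primer extension → HpaI → CE; increase vs DMSO.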
# [9] = ATG_M_06_TRANS: Attagene TRANS-FACTORIAL HepG2 Assay for M06 Transcription Factor (Internal Marker) (AID 2282983); settings: HepG2 Attagene TRANS M06 internal marker reporter;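 also: reporter transcript level by RT-PCR then capillary electrophoresis fluorescence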
# Summary of the method: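 HepG2 cells transiently transfected with GAL4-UAS multiple reporter units, dosed 24 h. Reporter RNA reverse-transcribed, PCR-amplified, 6-FAM-labeled, HpaI-digested and quantified by capillary electrophoresis; this internal-marker signal fitted upward relative to DMSO.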
# [10] = ATG_M_32_TRANS: Attagene TRANS-FACTORIAL HepG2 Assay for M32 Transcription Factor (Internal Marker) (AID 2282984); settings: HepG2 Attagene TRANS M32 internal marker reporter
# Summary of the method: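 Measures reporter mRNA induction in human HepG2 liver cells after 24 h chemical treatment. Transcripts from transiently transfected GAL4-UAS reporter units are amplified, fluorescently labelled and sized by capillary electrophoresis; gain of signal relative to DMSO.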
# [11] = molecular target: Nuclear respiratory factor 1 (Homo sapiens) (UniProt Q16656); experiment: ATG_NRF1_CIS: Attagene CIS-FACTORIAL HepG2 Assay for human Nuclear Respiratory Factor 1 (NRF1) Orphan Gene (AID 2282987; active = hit-call score of the fitted dose curve at least 0.9, where 1 is the maximum; inactive = score below 0.9); settings: HepG2 NRF1 cis-element reporter, Attagene multiplex; actives raise or lower the signal
# Chain of Nuclear respiratory factor 1 (Homo sapiens) (Q16656 whole entry, looked up): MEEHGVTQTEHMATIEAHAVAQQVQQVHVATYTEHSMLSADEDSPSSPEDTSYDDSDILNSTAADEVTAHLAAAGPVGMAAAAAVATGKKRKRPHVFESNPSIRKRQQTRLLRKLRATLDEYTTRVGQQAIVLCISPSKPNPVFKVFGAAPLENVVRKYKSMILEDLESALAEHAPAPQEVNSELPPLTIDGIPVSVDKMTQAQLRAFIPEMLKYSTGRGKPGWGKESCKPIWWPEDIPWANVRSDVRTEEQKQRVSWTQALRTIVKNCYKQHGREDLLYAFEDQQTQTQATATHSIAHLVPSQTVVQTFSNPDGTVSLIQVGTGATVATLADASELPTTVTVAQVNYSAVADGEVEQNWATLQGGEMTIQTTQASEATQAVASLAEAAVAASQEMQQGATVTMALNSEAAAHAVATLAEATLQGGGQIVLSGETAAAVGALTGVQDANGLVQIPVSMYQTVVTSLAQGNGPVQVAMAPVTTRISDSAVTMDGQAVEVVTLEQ
# Summary of the method: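 Using DMSO as baseline, gain- or loss-of-signal was fitted for reporter mRNA levels in HepG2 cells transiently transfected with cis-regulated reporter units. Samples were taken 24 h after dosing and read by RT-PCR with capillary electrophoresis.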
# [12] = molecular target: Nuclear receptor subfamily 1 group I member 3 (Homo sapiens) (UniProt Q14994); experiment: ATG_CAR_TRANS: Attagene TRANS-FACTORIAL HepG2 Assay for human Constitutive Androstane Receptor (CAR) (AID 2282969); settings: HepG2 Attagene TRANS-FACTORIAL CAR reporter;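 also: activators raise reporter mRNA above DMSO so AC50 marks induction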
# Chain of Nuclear receptor subfamily 1 group I member 3 (Homo sapiens) (Q14994 whole entry, looked up, the tested form may be a part): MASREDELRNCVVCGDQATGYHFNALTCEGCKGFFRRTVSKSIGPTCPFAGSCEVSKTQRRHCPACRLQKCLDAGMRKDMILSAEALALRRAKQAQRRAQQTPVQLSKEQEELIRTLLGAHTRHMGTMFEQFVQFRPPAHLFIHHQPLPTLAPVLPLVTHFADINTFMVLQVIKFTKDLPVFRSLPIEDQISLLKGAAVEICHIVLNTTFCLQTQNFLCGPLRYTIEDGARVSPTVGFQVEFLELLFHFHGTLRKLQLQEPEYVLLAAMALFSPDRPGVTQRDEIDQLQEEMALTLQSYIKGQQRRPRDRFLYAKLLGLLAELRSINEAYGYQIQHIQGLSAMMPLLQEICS
# Summary of the method: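 Readout is reporter mRNA induction, quantified by fluorescent primer extension and capillary electrophoresis after RT-PCR. Cells were HepG2 transiently carrying chimeric NR-Gal4 constructs with GAL4-UAS reporters, treated for 24 h; activity scored upward from DMSO.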
# [13] = molecular target: Estrogen receptor (Homo sapiens) (UniProt P03372); experiment: ATG_ERa_TRANS: Attagene TRANS-FACTORIAL HepG2 Assay for human Estrogen Receptor alpha (ERa) (AID 2282970); settings: HepG2 Attagene TRANS ERa GAL4 reporter, mRNA
# Chain of Estrogen receptor (Homo sapiens) (P03372 whole entry, looked up, the tested form may be a part): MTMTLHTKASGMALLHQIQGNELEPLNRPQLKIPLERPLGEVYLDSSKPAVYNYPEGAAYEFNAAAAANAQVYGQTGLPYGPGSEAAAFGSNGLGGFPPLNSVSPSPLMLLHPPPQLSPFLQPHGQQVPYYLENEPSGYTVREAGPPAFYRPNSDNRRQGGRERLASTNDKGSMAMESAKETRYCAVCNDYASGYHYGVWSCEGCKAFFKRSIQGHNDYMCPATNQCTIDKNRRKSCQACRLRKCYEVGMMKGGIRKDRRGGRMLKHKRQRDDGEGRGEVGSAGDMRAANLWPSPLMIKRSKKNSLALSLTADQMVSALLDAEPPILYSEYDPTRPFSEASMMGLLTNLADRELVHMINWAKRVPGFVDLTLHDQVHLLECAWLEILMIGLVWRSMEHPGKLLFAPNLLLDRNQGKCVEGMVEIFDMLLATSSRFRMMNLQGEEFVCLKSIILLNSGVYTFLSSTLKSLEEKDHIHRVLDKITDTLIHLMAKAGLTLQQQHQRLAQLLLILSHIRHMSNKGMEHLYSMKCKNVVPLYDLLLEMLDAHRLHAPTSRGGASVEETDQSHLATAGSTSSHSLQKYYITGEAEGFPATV
# Summary of the method: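 HepG2 cells transiently transfected with multiplexed GAL4-UAS reporter units read out chimeric NR-Gal4 activity. After 24 h compound exposure, reporter mRNA was quantified by RT-PCR, 6-FAM labeling, HpaI digestion and capillary electrophoresis, relative to DMSO.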
# [14] = molecular target: Steroid hormone receptor ERR1 (Homo sapiens) (UniProt P11474); experiment: ATG_ERRa_TRANS: Attagene TRANS-FACTORIAL HepG2 Assay for human Estrogen-Related Receptor alpha (ERRa) (AID 2282971); settings: HepG2 Attagene TRANS reporter, ERRa transactivation
# Summary of the method: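 HepG2 cells transiently transfected with GAL4-UAS reporter units and chimeric NR-Gal4 constructs; after 24 hour compound incubation, reporter mRNA quantified by RT-PCR, fluorescent labelling and capillary electrophoresis, gain of signal versus DMSO.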
# [15] = molecular target: Estrogen-related receptor gamma (Homo sapiens) (UniProt P62508); experiment: ATG_ERRg_TRANS: Attagene TRANS-FACTORIAL HepG2 Assay for human Estrogen-Related Receptor gamma (ERRg) (AID 2282977); settings: HepG2 Attagene TRANS reporter, ERRg transactivation;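 also: hits increase reporter signal over DMSO so potencies reflect activators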
# Summary of the method: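 Transfect HepG2 with multiple GAL4-UAS reporter transcription units; dose chemicals 24 h; isolate RNA, reverse-transcribe with oligo(dT), PCR-amplify, label with 6-FAM, digest with HpaI; size fragments by capillary electrophoresis. DMSO serves as negative control.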
# [16] = molecular target: Oxysterols receptor LXR-alpha (Homo sapiens) (UniProt Q13133); experiment: ATG_LXRa_TRANS: Attagene TRANS-FACTORIAL HepG2 Assay for human Liver X Receptor alpha (LXRa) (AID 2282980); settings: HepG2 Attagene TRANS reporter, LXRa transactivation
# Summary of the method: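 HepG2 cells transiently transfected with GAL4-UAS reporter units for chimeric NR-Gal4 proteins, exposed to chemicals for 24 h. Reporter mRNA quantified by RT-PCR and capillary electrophoresis; gain of signal fitted relative to DMSO.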
# [17] = molecular target: Nuclear receptor subfamily 4 group A member 2 (Homo sapiens) (UniProt P43354); experiment: ATG_NURR1_TRANS: Attagene TRANS-FACTORIAL HepG2 Assay for human Nuclear Receptor Related Protein 1 (NURR1) (AID 2282985); settings: HepG2 Attagene TRANS reporter, mRNA readout
# Chain of Nuclear receptor subfamily 4 group A member 2 (Homo sapiens) (P43354 whole entry, looked up, the tested form may be a part): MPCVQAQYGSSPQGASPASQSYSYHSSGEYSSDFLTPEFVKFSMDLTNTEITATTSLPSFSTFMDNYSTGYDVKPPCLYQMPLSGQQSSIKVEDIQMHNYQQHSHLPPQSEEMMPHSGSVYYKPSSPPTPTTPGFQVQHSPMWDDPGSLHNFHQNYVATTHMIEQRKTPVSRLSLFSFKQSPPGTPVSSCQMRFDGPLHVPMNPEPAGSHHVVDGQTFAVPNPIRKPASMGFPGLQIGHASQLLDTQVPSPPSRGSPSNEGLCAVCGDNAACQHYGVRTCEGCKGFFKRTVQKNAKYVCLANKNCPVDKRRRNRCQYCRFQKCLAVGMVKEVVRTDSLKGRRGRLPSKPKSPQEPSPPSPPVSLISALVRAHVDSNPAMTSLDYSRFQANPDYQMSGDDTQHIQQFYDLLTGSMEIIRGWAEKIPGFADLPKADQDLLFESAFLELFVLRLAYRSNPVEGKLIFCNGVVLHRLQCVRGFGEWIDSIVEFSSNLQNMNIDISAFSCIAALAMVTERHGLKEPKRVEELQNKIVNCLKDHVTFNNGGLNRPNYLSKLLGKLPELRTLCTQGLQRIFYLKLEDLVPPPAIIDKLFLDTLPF
# Summary of the method: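 Transient transfection of HepG2, human liver cells, with multiple GAL4-UAS reporter transcription units. Cells dosed 24 h, RNA isolated, reverse-transcribed, PCR-amplified, FAM-labelled, HpaI-digested, sized by capillary electrophoresis. DMSO served as negative control.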
# [18] = ATG_M_19_TRANS: Attagene TRANS-FACTORIAL HepG2 Assay for M19 Transcription Factor (Internal Marker) (AID 2282974); settings: HepG2 Attagene TRANS-FACTORIAL M19 internal marker reporter
# Summary of the method: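 Using RT-PCR and capillary electrophoresis, reporter mRNA from transiently transfected human HepG2 cells was quantified following 24 h exposure; activity was fitted in the positive direction against DMSO.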
# [19] = molecular target: Transcriptional activator Myb (Homo sapiens) (UniProt P10242); experiment: ATG_Myb_CIS: Attagene CIS-FACTORIAL HepG2 Assay for human Myeloblastosis (Myb) Proto-Oncogene Transcription Factor (AID 2282986; active = hit-call score of the fitted dose curve at least 0.9, where 1 is the maximum; inactive = score below 0.9); settings: HepG2 Attagene CIS-FACTORIAL Myb reporter transcription; actives raise or lower the signal
# Chain of Transcriptional activator Myb (Homo sapiens) (P10242 whole entry, looked up): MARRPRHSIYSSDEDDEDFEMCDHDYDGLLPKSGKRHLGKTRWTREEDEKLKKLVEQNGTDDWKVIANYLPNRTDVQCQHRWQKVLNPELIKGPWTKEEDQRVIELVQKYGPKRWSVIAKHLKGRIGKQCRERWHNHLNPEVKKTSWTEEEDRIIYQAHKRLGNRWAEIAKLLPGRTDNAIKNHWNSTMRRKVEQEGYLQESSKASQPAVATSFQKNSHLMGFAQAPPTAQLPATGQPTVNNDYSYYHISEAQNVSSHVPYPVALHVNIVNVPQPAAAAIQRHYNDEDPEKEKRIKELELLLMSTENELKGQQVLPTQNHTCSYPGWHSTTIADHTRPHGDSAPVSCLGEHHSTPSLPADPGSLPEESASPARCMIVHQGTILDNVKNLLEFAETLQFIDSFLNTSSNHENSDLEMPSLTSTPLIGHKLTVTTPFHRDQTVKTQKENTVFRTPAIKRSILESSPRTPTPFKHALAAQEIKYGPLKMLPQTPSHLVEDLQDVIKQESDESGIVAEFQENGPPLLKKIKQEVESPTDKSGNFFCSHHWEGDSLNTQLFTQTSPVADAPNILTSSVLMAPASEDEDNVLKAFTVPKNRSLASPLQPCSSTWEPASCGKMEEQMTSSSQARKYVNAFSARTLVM
# Summary of the method: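 In this HepG2 transient-transfection format, cis-regulated reporter mRNA is quantified 24 h post-dosing by RT-PCR with capillary electrophoresis, fitted bidirectionally to DMSO baseline.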
# [20] = molecular target: Hepatocyte nuclear factor 4-alpha (Homo sapiens) (UniProt P41235); experiment: ATG_HNF4a_TRANS: Attagene TRANS-FACTORIAL HepG2 Assay for human Hepatocyte Nuclear Factor 4 alpha (HNF4a) (AID 2282982); settings: HepG2 HNF4a transactivation reporter, mRNA readout
# Chain of Hepatocyte nuclear factor 4-alpha (Homo sapiens) (P41235 whole entry, looked up, the tested form may be a part): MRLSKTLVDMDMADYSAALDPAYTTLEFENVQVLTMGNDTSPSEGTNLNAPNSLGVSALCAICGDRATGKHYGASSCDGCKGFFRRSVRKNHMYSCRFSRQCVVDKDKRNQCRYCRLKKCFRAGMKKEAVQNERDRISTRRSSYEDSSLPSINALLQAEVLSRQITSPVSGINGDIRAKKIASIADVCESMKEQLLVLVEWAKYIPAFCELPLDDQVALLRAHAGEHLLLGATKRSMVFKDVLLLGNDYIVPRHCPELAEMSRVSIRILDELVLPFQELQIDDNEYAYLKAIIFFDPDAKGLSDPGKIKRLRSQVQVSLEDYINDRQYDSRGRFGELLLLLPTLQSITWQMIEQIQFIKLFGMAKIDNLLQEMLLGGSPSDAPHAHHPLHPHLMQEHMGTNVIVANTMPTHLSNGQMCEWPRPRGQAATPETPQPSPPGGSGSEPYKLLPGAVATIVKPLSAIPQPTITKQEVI
# Summary of the method: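 Readout is fluorescent reporter-transcript fragments resolved by capillary electrophoresis after RT-PCR from HepG2 cells dosed for 24 h. Cells carried transfected GAL4-UAS reporter constructs measuring exogenous NR-GAL4 chimera activity; DMSO served as baseline.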
compound,measurement,setting,value
COC(F)(F)C(F)(C(F)(F)F)C(F)(F)F,outcome,[1],inactive
same,outcome,[2],inactive
same,outcome,[3],inactive
same,outcome,[4],inactive
same,outcome,[5],inactive
same,outcome,[6],inactive
same,outcome,[7],inactive
same,outcome,[8],inactive
same,outcome,[9],inactive
same,outcome,[10],inactive
same,outcome,[11],inactive
Cc1ccc(N/N=c2\c(=O)cc/c(=N/Nc3ccc(S(=O)(=O)O)cc3)c2=O)c(C)c1,outcome,[1],inactive
same,outcome,[2],inactive
same,outcome,[12],inactive
same,AC50,[13],100 µM (active)
same,outcome,[14],inactive
same,outcome,[4],inactive
same,outcome,[15],inactive
same,outcome,[16],inactive
same,outcome,[9],inactive
same,outcome,[10],inactive
same,outcome,[17],inactive
same,outcome,[11],inactive
O=S(=O)(O)c1ccc2cc(O)c(S(=O)(=O)O)cc2c1,outcome,[1],inactive
same,outcome,[2],inactive
same,outcome,[3],inactive
same,AC50,[4],172 µM (active)
same,outcome,[18],inactive
same,outcome,[8],inactive
same,outcome,[10],inactive
same,outcome,[19],inactive
same,outcome,[11],inactive
COCCOCCOCCOCCOC,outcome,[1],inactive
same,outcome,[2],inactive
same,outcome,[3],inactive
same,outcome,[4],inactive
same,outcome,[5],inactive
same,outcome,[6],inactive
same,outcome,[8],inactive
same,outcome,[20],inactive
same,outcome,[9],inactive
same,outcome,[19],inactive
same,outcome,[11],inactive
Cc1cccc(OCCOc2cccc(C)c2)c1,outcome,[1],inactive
same,outcome,[2],inactive
same,outcome,[12],inactive
same,outcome,[13],inactive
same,outcome,[14],inactive
same,outcome,[4],inactive
same,outcome,[18],inactive
same,outcome,[8],inactive
same,outcome,[10],inactive
same,outcome,[19],inactive
same,outcome,[11],inactive
CC1=CC[C@H](C(C)C)C=C1,outcome,[1],inactive
same,outcome,[2],inactive
same,outcome,[12],inactive
same,outcome,[13],inactive
same,outcome,[4],inactive
same,outcome,[18],inactive
same,outcome,[5],inactive
same,outcome,[16],inactive
same,outcome,[8],inactive
same,outcome,[10],inactive
same,outcome,[19],inactive
same,outcome,[11],inactive
CC=CCO,outcome,[1],inactive
same,outcome,[2],inactive
same,outcome,[3],inactive
same,outcome,[4],inactive
same,outcome,[6],inactive
same,outcome,[7],inactive
same,outcome,[20],inactive
same,outcome,[9],inactive
same,outcome,[10],inactive
same,outcome,[17],inactive
same,outcome,[19],inactive
same,outcome,[11],inactive
Cc1ccccc1C,outcome,[1],inactive
same,outcome,[2],inactive
same,outcome,[3],inactive
same,outcome,[4],inactive
same,outcome,[5],inactive
same,outcome,[15],inactive
same,outcome,[8],inactive
same,outcome,[20],inactive
same,outcome,[9],inactive
same,outcome,[10],inactive
same,outcome,[17],inactive
same,outcome,[19],inactive
same,outcome,[11],inactive
